Screening results (PubChem)
Only some compounds are listed: those with a hit (about 3.7% of all), similar ones and a draw of the others.
Sm TGR inh = inhibitors of Schistosoma mansoni thioredoxin glutathione reductase; purified TGR, DTNB reduction, TNB absorbance 405 nm; Potency, µM (titrated, usually from 114 µM), inactives show at the highest dose activity change, negative = inhibition, actives largely listed as inhibitors; hit rate 3% among 360,000; AID 485364; note: nearly all actives have a fitted effect of over 60% in size
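TGR 20 nM + NADPH 100 uM (dispensed conc.), cpd preinc 15 min RT; start with NADPH (500 uM addition) then DTNB (15 mM addition). Kinetic TNB absorbance, 405 nm filter. Four-parameter Hill fit across titration.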
TbPYK inhibitor = inhibitors of Trypanosoma brucei pyruvate kinase | Q57TT1 | TbPYK enzyme, Kinase-Glo Plus ATP luminescence, 45 min | Potency, µM (doses to about 76.8 µM), inactives show at the top dose activity, negative = inhibition, actives largely listed as inhibitors | hit rate 0.12% among 410,000 | AID 624173; note: nearly all actives have a fitted effect of over 50% in size
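Luminescence from Kinase-Glo Plus, added after a 45-minute room-temperature reaction, served as the end-point read-out. The enzyme and substrate were preincubated with compound before ADP (130 uM final) initiated turnover. Concentration-effect curves came from normalized qHTS data.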
RE007 growth inh = less growth of the S. pombe RE007 Vpr strain | S. pombe RE007 Vpr strain, BacTiter-Glo ATP luminescence, 24 h | Potency, µM (titrated, usually from 92.2 µM), inactives show at the highest dose activity change, negative = less growth, actives largely listed as inhibitors | hit rate 0.21% among 360,000 | AID 651644; active = well fitted falling curve with a large enough effect; inconclusive = small, poorly fitted or top-dose-only effect; inactive = no such curve, though single readings can be large or run the other way; note: nearly all actives have a fitted effect of over 50% in size
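Fission yeast strain RE007, carrying one chromosomally integrated HIV-1 vpr copy, was seeded at OD 0.01 in PMG+AL medium with 23 nL pinned compound. After 24 h at 30 °C and 99% humidity, viability was read by BacTiter-Glo luminescence.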
FMDV inh = antivirals against foot and mouth disease virus. hit rate 1.2% among 410,000. FMDV antiviral cell-based qHTS. Potency, µM (doses to about 57.9 µM), for the others: top-dose activity change, negative = inhibition, usual class: inhibitors; calls by dose curve; tested in HEK293T cells; note: read-out not given here; nearly all actives have a fitted effect of over 45% in size
Active calls of the source: *; ? = inconclusive; nt = no result shown; ! = not confirmed by another sample; [ ] = another dose, or the depositor's remark. Unless noted, calls come from the whole dose curve; as a rule, active = well fitted curve in the direction sought with a large enough effect; inconclusive = small, poorly fitted or top-dose-only effect, or another doubt; inactive = no such curve, though single readings can be large; an effect the other way counts as inactive or inconclusive. % is set by controls: 0 for no effect and ±100 for the full control effect; potency is the fitted concentration of half-maximal effect.

SMILES	Sm TGR inh	TbPYK inhibitor	RE007 growth inh	FMDV inh
CCOC(=O)/C(C#N)=C/c1cc2cc(C)c(C)cc2nc1Cl	-29.4%	-1.4%	-3.5%	31.1%
COc1ccc(-n2c(O)c(/C=N/NS(=O)(=O)c3ccc(C)c([N+](=O)[O-])c3)c3ccccc3c2=O)cc1OC	10µM*	-17.9%	2.5%	1.2%
Cc1c(Cl)ccc2sc(N3CCN(C(=O)CCS(=O)(=O)c4ccc(F)cc4)CC3)nc12	0.4%	0.5%	nt	11.2µM*
Cc1cc(NC(c2cccnc2)c2ccc3cccnc3c2O)no1 (centres undefined)	0.0%	26.3%	15.1%	?
CCOC(=O)C1CCCN(C(=O)CSCc2ccccc2)C1 (centres undefined)	27.3%	-3.4%	-10.2%	18.7%
COc1ccc(-c2csc(NC(=O)C3CCN(C(=O)c4ccc(F)cc4)CC3)n2)cc1OC	0.7%	0.2%	7.4%	35.5µM*
CC(=O)N1CCCc2ccc(NC(=O)c3ccc(OC(C)C)cc3)cc21	-9.1%	1.3%	nt	11.2µM*
COc1ccc(/C=N/NC(=O)c2cccnc2)cc1CSc1nc2ccccc2s1	1.4%	-11.5%	-2.5%	35.5µM*
COc1cccc(OC)c1C(=O)Nc1ccc2c(c1)N(C(C)=O)CCC2	1.2%	0.9%	nt	-8.2%
COc1cccc(C(=O)CN2CCN(S(=O)(=O)c3ccc(Cl)cc3)CC2)c1	22.4µM*	-4.9%	nt	-12.4%
Cn1cccc1C(=O)N1CCC2(CC1)CCN(c1ccccn1)CC2	nt	6.6%	nt	?
Cc1ccc(CNc2nc(CN3CCCCC3c3cccnc3)nc3ccccc23)o1 (centres undefined)	nt	nt	nt	-15.2%
CCn1nnnc1SCC(=O)NCc1ccco1	25.1µM*	2.9%	8.1%	3.5%
c1ccc2c(c1)ncc1cccn12	10.4%[11.4 µM]	-4.1%	13.1%	nt
CCc1cccc(C)c1NC(=O)CSc1nnc(N)s1	-3.0%	0.1%	nt	30.6%
O=C(Nc1ccccc1Br)C(Cc1ccccc1)NS(=O)(=O)c1cccc2nsnc12 (centres undefined)	1.5%	3.4%	nt	4.7%
Cc1cnc(C)c(-c2cccc3c2OC(CNC(=O)C[C@@H]2C[C@@H](C)NC(=S)N2)C3)n1 (some centres undefined)	nt	nt	nt	-4.7%
C=C(C)C(=O)OCC(O)COc1ccc(C(C)(C)c2ccc(OCC(O)COC(=O)C(=C)C)cc2)cc1 (centres undefined)	0.8%	-40.3%	5.0%[18.4 µM]	39.8µM*
CN(C)C(C(=O)NC1CCCCC1)c1ccc(Cl)cc1 (centres undefined)	2.3%	2.2%	2.6%	-13.0%
O=c1[nH]c(SCc2nc3ccccc3c(=O)n2-c2ccccc2C(F)(F)F)nc2ccccc12	-13.3%	-0.2%	5.8%	17.8µM*
Cc1sc2ncnc(NCCc3ccc(S(N)(=O)=O)cc3)c2c1C	4.5%	2.3%	8.6%	11.2µM*
O=c1c2ccccc2c(=O)n(-c2ccccc2)n1CCCCBr	nt	-2.9%	8.1%	-9.5%
O=C(/C=C/c1ccccc1)c1ccccn1	?	?	35.5µM*	23.6%
Cc1ccc(C)c(N2CCN(C(=O)c3c4c(nc5ccccc35)C(=O)N(C3CCCCC3)C4)CC2)c1	-11.6%	-0.9%	nt	-21.7%
O=C(O)c1cc(N/N=C/c2ccc3c(c2)OCO3)ccc1Cl	-16.2%	-6.8%	5.9%	14.1µM*
SMILES	Sm TGR inh	TbPYK inhibitor	RE007 growth inh	FMDV inh
O=C(NC(=S)Nc1ccccc1Cl)c1ccco1	12.6µM*	-7.0%	-16.0%	59.2%
Cc1ccc(NC(=O)CCn2nc(-c3ccccc3)c3ccccc3c2=O)c(C)c1	0.1%	-7.3%	nt	-24.4%
COc1cc(C2/C(=C(/O)c3ccc(OCC(C)C)cc3)C(=O)C(=O)N2CCN(C)C)ccc1O (centres undefined)	44.7µM*	-5.5%	12.4%	nt
CC(=O)c1cccc(NC(=O)C2Cc3c(-c4ccc(Cl)cc4)ccnc3O2)c1 (centres undefined)	nt	0.9%	-21.4%	35.5µM*
CCOc1ccc(-n2nc3ccc(NC(=O)c4ccc5c(c4)OCCO5)cc3n2)cc1	-2.2%	4.7%	-0.3%	nt
Cc1ccc(C)c(CN2C(=O)c3ccccc3Sc3ccc(C(=O)NCc4ccco4)cc32)c1	-9.4%	-4.8%	nt	-23.0%
Cn1c(N)c(C(=O)COC(=O)c2cc(-c3ccco3)nc3ccccc23)c(=O)n(C)c1=O	8.91µM*	-0.1%	-15.6%	-5.0%
Cn1c(=O)oc2cc(S(=O)(=O)N3CCC(C(=O)N4CCN(c5ccc(Cl)cc5)CC4)CC3)ccc21	-8.4%	0.2%	nt	?
CCC(=NCCN1CCOCC1)c1c(O)n(-c2ccccc2C)c(=O)[nH]c1=O	28.2µM*	-14.4%	1.7%	12.7%
CCOC(=O)N1CCC(Nc2c(-c3ccc(C)cc3)c(=O)c2=O)CC1	-7.5%	-5.9%	-11.8%	-23.8%
CCCCn1c(O)c(C(CC)=NCCCN(C)C)c(=O)[nH]c1=O	?	-4.1%	-3.6%	-8.0%
CCC(CO)Oc1cc(NCc2ccccc2)c2ncn(C(C)C)c2c1 (centres undefined)	nt	-10.2%	-9.8%	-11.2%
Cc1ccccc1-n1nc2c(c1NC(=O)c1ccc(Br)o1)CSC2	31.6µM*	-19.2%	1.1%	-24.7%
COc1ccc(NC(=O)c2c(NCc3cccs3)sc3c2CCCCC3)c(OC)c1	5.62µM*	?	nt	16.0%
COc1ccc(Cn2c(C)nc([N+](=O)[O-])c2SCC(=O)O)cc1[N+](=O)[O-]	35.5µM*	3.8%	13.8%	-6.8%
Cc1cc(C)c(S(=O)(=O)NCC(c2ccco2)S(=O)(=O)c2cccs2)c(C)c1 (centres undefined)	0.282µM*	-3.9%	nt	45.1%
CC1(C)CC(=O)/C(=C\c2cccc([N+](=O)[O-])c2)C(C)(C)N1	?	-19.5%	-5.9%	?
COCCCn1c(C)cc(C(=O)CN2c3cccc4cccc(c34)S2(=O)=O)c1C	22.4µM*	-19.0%	4.5%	-0.6%
Cc1ccc(-c2cc(-c3ccc4c(c3)OCO4)c(C#N)c(N)n2)o1	10µM*	-21.2%	-12.7%	-12.0%
O=C(O)CCC(=O)c1ccc(-c2ccccc2)cc1	-0.7%	-9.3%	-11.6%[18.4 µM]	7.8%
CC(C)Oc1cccc(C2CC(=O)Nc3cc4c(cc32)OCO4)c1 (centres undefined)	2.9%	3.5%	nt	?
COc1ccc(C(=O)NCc2ccc3[nH]c(C)cc3c2)cc1OC	14.1µM*	-0.8%	3.2%	1.5%
Cn1c(C(=O)N2CCCC2)cc2c(=O)n(C)c3ccccc3c21	-13.6%	3.8%	2.2%	-1.5%
